Screen size: about 5,500 compounds; about 2,000 (36%) were called active. Not shown: some 18% with an inconclusive outcome. The list shows a part of the results. Unmarked numbers belong to inactive results. Cut-off read from the data, not from the text of the source: active = normalized growth mostly below about 0.91 (no sharp cut-off); inconclusive = no clear call, values can overlap the other calls; inactive = mostly above about 0.92.
Assay: chemical genetic growth profiling, strain panel (AID 1159580);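 note: tested at 20 µM; growth read once vehicle control cultures reached saturation at 30 °C; 1 = growth at the plate median or of vehicle wells; lower values mean less growth of the strain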
Settings: growth OD

## C#CC1(O)CCC2C3CCC4=CC(=O)CCC4(C)C3CCC21C (stereo unspecified)
S. cerevisiae deletion strains, locus YKL009W, strain mrt4, stronger effect = lower value
  normalized growth: 0.945
S. cerevisiae deletion strains, locus YKL068W, stronger effect = lower value
  normalized growth: 0.991
S. cerevisiae deletion strains, locus YKL085W, strain MDH1 (second series), stronger effect = lower value
  normalized growth: 0.99
S. cerevisiae deletion strains, locus YKL085W, strain MDH1, stronger effect = lower value
  normalized growth: 0.99
S. cerevisiae deletion strains, locus YKL160W, strain elf1, stronger effect = lower value
  normalized growth: 0.979
S. cerevisiae deletion strains, locus YKL190W, strain CNB1, stronger effect = lower value
  normalized growth: 0.997
S. cerevisiae deletion strains, locus YKR001C, strain vps1, stronger effect = lower value
  normalized growth: 0.99
S. cerevisiae deletion strains, locus YKR026C, strain gcn3, stronger effect = lower value
  normalized growth: 0.991
S. cerevisiae deletion strains, locus YKR091W, strain srl3, stronger effect = lower value
  normalized growth: 0.977
S. cerevisiae deletion strains, locus YLL001W, strain dnm1, stronger effect = lower value
  normalized growth: 1
S. cerevisiae deletion strains, locus YLL026W, stronger effect = lower value
  normalized growth: 0.986
S. cerevisiae deletion strains, locus YLL041C, strain sdh2, stronger effect = lower value
  normalized growth: 0.998
S. cerevisiae deletion strains, locus YLR027C, strain aat2, stronger effect = lower value
  normalized growth: 0.986
S. cerevisiae deletion strains, locus YLR039C, strain RIC1, stronger effect = lower value
  normalized growth: 1.31
S. cerevisiae deletion strains, locus YLR058C, strain SHM2, stronger effect = lower value
  normalized growth: 0.986
S. cerevisiae deletion strains, locus YLR102C, strain apc9, stronger effect = lower value
  normalized growth: 0.978
S. cerevisiae deletion strains, locus YLR113W, strain HOG1, stronger effect = lower value
  normalized growth: 1.03
S. cerevisiae deletion strains, locus YLR221C, strain rsa3, stronger effect = lower value
  normalized growth: 1
S. cerevisiae deletion strains, locus YLR258W, strain gsy2, stronger effect = lower value
  normalized growth: 0.983
S. cerevisiae deletion strains, locus YLR262C, strain YPT6 (second series), stronger effect = lower value
  normalized growth: 1.05
S. cerevisiae deletion strains, locus YLR262C, strain YPT6, stronger effect = lower value
  normalized growth: 1.2
S. cerevisiae deletion strains, locus YLR268W, strain sec22, stronger effect = lower value
  normalized growth: 0.987
S. cerevisiae deletion strains, locus YLR320W, strain mms22, stronger effect = lower value
  normalized growth: 0.997
S. cerevisiae deletion strains, locus YLR330W, strain CHS5, stronger effect = lower value
  normalized growth: 0.988
S. cerevisiae deletion strains, locus YLR342W, strain FKS1 (second series), stronger effect = lower value
  normalized growth: 0.909
S. cerevisiae deletion strains, locus YLR342W, strain FKS1, stronger effect = lower value
  normalized growth: 0.988
S. cerevisiae deletion strains, locus YLR357W, strain rsc2, stronger effect = lower value
  normalized growth: 1
S. cerevisiae deletion strains, locus YLR370C, strain arc18, stronger effect = lower value
  normalized growth: 0.975
S. cerevisiae deletion strains, locus YLR371W, strain rom2, stronger effect = lower value
  normalized growth: 0.987
S. cerevisiae deletion strains, locus YLR384C, strain iki3, stronger effect = lower value
  normalized growth: 0.99
S. cerevisiae deletion strains, locus YLR418C, strain cdc73, stronger effect = lower value
  normalized growth: 0.921
S. cerevisiae deletion strains, locus YML016C, strain PPZ1, stronger effect = lower value
  normalized growth: 0.989
S. cerevisiae deletion strains, locus YML032C, strain rad52, stronger effect = lower value
  normalized growth: 0.99
S. cerevisiae deletion strains, locus YML120C, strain ndi1, stronger effect = lower value
  normalized growth: 0.99
S. cerevisiae deletion strains, locus YML124C, strain tub3, stronger effect = lower value
  normalized growth: 0.991
S. cerevisiae deletion strains, locus YMR058W, strain fet3, stronger effect = lower value
  normalized growth: 0.948
S. cerevisiae deletion strains, locus YMR078C, strain ctf18, stronger effect = lower value
  normalized growth: 0.976
S. cerevisiae deletion strains, locus YMR125W, strain sto1, stronger effect = lower value
  normalized growth: 0.967
S. cerevisiae deletion strains, locus YMR129W, stronger effect = lower value
  normalized growth: 0.988
S. cerevisiae deletion strains, locus YMR205C, strain PFK2, stronger effect = lower value
  normalized growth: 0.991
S. cerevisiae deletion strains, locus YMR223W, strain ubp8, stronger effect = lower value
  normalized growth: 0.957
S. cerevisiae deletion strains, locus YMR231W, strain pep5, stronger effect = lower value
  normalized growth: 0.997
S. cerevisiae deletion strains, locus YMR263W, strain SAP30, stronger effect = lower value
  normalized growth: 1.01
S. cerevisiae deletion strains, locus YMR307W, strain GAS1, stronger effect = lower value
  normalized growth: 1.14
S. cerevisiae deletion strains, locus YNL067W, strain RPL9B, stronger effect = lower value
  normalized growth: 1.02
S. cerevisiae deletion strains, locus YNL071W, strain lat1, stronger effect = lower value
  normalized growth: 1
S. cerevisiae deletion strains, locus YNL153C, strain GIM3, stronger effect = lower value
  normalized growth: 1.04
S. cerevisiae deletion strains, locus YNL183C, strain NPR1, stronger effect = lower value
  normalized growth: 0.955
S. cerevisiae deletion strains, locus YNL209W, strain ssb2, stronger effect = lower value
  normalized growth: 0.988
S. cerevisiae deletion strains, locus YNL233W, strain BNI4, stronger effect = lower value
  normalized growth: 1.02
S. cerevisiae deletion strains, locus YNL248C, strain rpa49, stronger effect = lower value
  normalized growth: 0.987
S. cerevisiae deletion strains, locus YNL250W, strain rad50, stronger effect = lower value
  normalized growth: 0.978
S. cerevisiae deletion strains, locus YNL271C, strain bni1, stronger effect = lower value
  normalized growth: 0.979
S. cerevisiae deletion strains, locus YNL298W, strain CLA4, stronger effect = lower value
  normalized growth: 0.954
S. cerevisiae deletion strains, locus YNL307C, strain MCK1, stronger effect = lower value
  normalized growth: 0.906 (active)
S. cerevisiae deletion strains, locus YNL322C, strain KRE1 (second series), stronger effect = lower value
  normalized growth: 1
S. cerevisiae deletion strains, locus YNR049C, strain mso1, stronger effect = lower value
  normalized growth: 0.965
S. cerevisiae deletion strains, locus YNR052C, strain pop2, stronger effect = lower value
  normalized growth: 0.966
S. cerevisiae deletion strains, locus YOL147C, strain pex11, stronger effect = lower value
  normalized growth: 0.994
S. cerevisiae deletion strains, locus YOR001W, strain rrp6, stronger effect = lower value
  normalized growth: 0.998
S. cerevisiae deletion strains, locus YOR061W, strain CKA2, stronger effect = lower value
  normalized growth: 0.986
S. cerevisiae deletion strains, locus YOR069W, strain VPS5, stronger effect = lower value
  normalized growth: 0.981
S. cerevisiae deletion strains, locus YOR070C, strain gyp1, stronger effect = lower value
  normalized growth: 0.992
S. cerevisiae deletion strains, locus YOR080W, strain dia2, stronger effect = lower value
  normalized growth: 0.972
S. cerevisiae deletion strains, locus YOR083W, strain WHI5, stronger effect = lower value
  normalized growth: 0.948
S. cerevisiae deletion strains, locus YOR106W, strain vam3, stronger effect = lower value
  normalized growth: 0.965
S. cerevisiae deletion strains, locus YOR136W, strain idh2, stronger effect = lower value
  normalized growth: 0.977
S. cerevisiae deletion strains, locus YOR144C, strain elg1, stronger effect = lower value
  normalized growth: 0.975
S. cerevisiae deletion strains, locus YOR184W, strain ser1, stronger effect = lower value
  normalized growth: 0.87 (active)
S. cerevisiae deletion strains, locus YOR231W, strain MKK1, stronger effect = lower value
  normalized growth: 1.02
S. cerevisiae deletion strains, locus YOR265W, strain rbl2, stronger effect = lower value
  normalized growth: 0.988
S. cerevisiae deletion strains, locus YOR270C, strain vph1, stronger effect = lower value
  normalized growth: 0.727 (active)
S. cerevisiae deletion strains, locus YOR290C, strain snf2, stronger effect = lower value
  normalized growth: 0.974
S. cerevisiae deletion strains, locus YOR316C, strain cot1, stronger effect = lower value
  normalized growth: 0.979
S. cerevisiae deletion strains, locus YPL051W, strain arl3, stronger effect = lower value
  normalized growth: 1.01
S. cerevisiae deletion strains, locus YPL078C, strain atp4, stronger effect = lower value
  normalized growth: 0.987
S. cerevisiae deletion strains, locus YPL106C, strain sse1, stronger effect = lower value
  normalized growth: 0.985
S. cerevisiae deletion strains, locus YPL240C, strain hsp82, stronger effect = lower value
  normalized growth: 0.988
S. cerevisiae deletion strains, locus YPL241C, strain CIN2, stronger effect = lower value
  normalized growth: 0.99
S. cerevisiae deletion strains, locus YPL256C, strain CLN2, stronger effect = lower value
  normalized growth: 0.994
S. cerevisiae deletion strains, locus YPR119W, strain clb2, stronger effect = lower value
  normalized growth: 0.983
S. cerevisiae deletion strains, locus YPR141C, strain kar3, stronger effect = lower value
  normalized growth: 0.982
S. cerevisiae deletion strains, locus YPR163C, strain tif3, stronger effect = lower value
  normalized growth: 0.977
S. cerevisiae deletion strains, locus YPR167C, strain met16, stronger effect = lower value
  normalized growth: 0.97
S. cerevisiae deletion strains, strain wtn01, stronger effect = lower value
  normalized growth: 0.955
S. cerevisiae strains, strain wild type, stronger effect = lower value
  normalized growth: 0.99

From PubChem BioAssay AID1159580 (chemical genetic matrix, 2015)
